PI5P4K alpha inh: PI5P4K alpha (human) kinase inhibition. max response, %. AID 652105. PI5P4Kalpha enzyme, ADP-Glo luminescence, 60 min; hits give low values. P48426. hit rate 1.2% among 330,000; active = max response of -50% or lower; inconclusive = between -30% and -50%; inactive = -30% or higher; also: value at the top dose of about 77 µM; % is scaled to controls: 0 for no effect and ±100 for the full control effect
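Luminescence from ADP-Glo served as readout of PI5P4Kalpha activity in a qHTS format. Reaction: enzyme, substrate, compound, ATP at 5 microM final, 60 min at RT.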
BAZ2B inh: inhibitors of human BAZ2B bromodomain | AlphaScreen BAZ2B-H3K14Ac peptide displacement | Potency, µM (top dose mostly 114 µM), for the others: at the highest dose activity change, negative = inhibition, usual class: inhibitors | hit rate 4.4% among 360,000 | AID 504333; also: potency is read from the fitted curve at half-maximal effect; % is scaled to controls: 0 for no effect and ±100 for the full control effect; nearly all actives have a fitted effect of over 60% in size
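Inhibition is scored as reduced AlphaScreen emission. The BAZ2B/b-H3(5-23)K14Ac complex (50 nM each) in PBS pH 7.4, 0.01% Tween-20 meets compound (up to 110 uM) for 30 min at RT before bead addition.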
GCN5L2 inh: GCN5L2 (KAT2A) acetyltransferase inhibition; hit rate 0.21% among 390,000; GCN5L2 HAT assay, ThioGlo1 CoA-SH fluorescence; AID 504327; Q92830; Potency, µM (titrated, usually from 58.9 µM), inactives show at the highest dose activity change, negative = inhibition, actives largely listed as inhibitors; also: potency is read from the fitted curve at half-maximal effect; % is scaled to controls: 0 for no effect and ±100 for the full control effect
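Enzyme at 20nM final was mixed with library compounds for 15 min at room temperature. Peptide H3(1-25) at 75uM, acetyl-CoA at 70uM and ThioGlo1 at 50uM were then added. Plates were read immediately and after 20 min (Ex340nm/Em540nm).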
HP1b binding inh: inhibitors of HP1-beta chromodomain binding to methylated histone tails; Potency, µM (titrated, usually from 114 µM), for the others: top-dose activity change, negative = inhibition, usual class: inhibitors; hit rate 0.56% among 390,000; AlphaScreen HP1-beta / biotin-H3K9me3 peptide binding; P83916; also: potency is read from the fitted curve at half-maximal effect; nearly all actives have a fitted effect of over 70% in size
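AlphaScreen: HP1-beta (50 nM) preformed 30 min with biotin-H3(1-18)K9me3 peptide (50 nM) in PBS pH 7.4, 0.01% Tween-20. Compound added for 30 min at RT, then streptavidin donor/nickel chelate acceptor beads (10 ug/mL) for 30 min.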
JMJD2A Tudor: blocks the human JMJD2A Tudor domain | O75164 | AlphaScreen JMJD2A-Tudor / H3K4me3 peptide binding | Potency, µM (series often up to 114 µM), inactives show at the highest dose activity change, negative = inhibition, hits mostly inhibitors | hit rate 4.4% among 390,000 | AID 504339; also: potency is read from the fitted curve at half-maximal effect; % is scaled to controls: 0 for no effect and ±100 for the full control effect; nearly all actives have a fitted effect of over 50% in size
PLK1 PBD block: PLK1 (human) polo-box domain binding inhibition; Plk1 PBD binding of FITC phosphopeptide, fluorescence polarization; P53350; Potency, µM, inactives show max response, negative = inhibition, hits mostly inhibitors; hit rate 2.8% among 360,000; also: potency is read from the fitted curve at half-maximal effect; series mostly up to about 57 µM; % is scaled to controls: 0 for no effect and ±100 for the full control effect; nearly all actives have a fitted effect of over 65% in size
* marks the source's active call; other numbers are inactive results; ? = inconclusive; · = no result shown; ! = repeats disagree; [ ] = dose if it differs, or a comment. Hits are enriched below; roughly 7% of the tested compounds scored in any of these assays. Unless noted, calls follow the shape of the dose curve; as a rule, active = well fitted curve in the direction sought with a large enough effect; inconclusive = small, poorly fitted or top-dose-only effect, or another doubt; inactive = no such curve, though single readings can be large; an effect the other way counts as inactive or inconclusive.

SMILES	PI5P4K alpha inh	BAZ2B inh	GCN5L2 inh	HP1b binding inh	JMJD2A Tudor	PLK1 PBD block
Cc1cc(=O)[nH]c2nnc(SCc3ccc(C(F)(F)F)cc3)n12	·	-3%	-5%	24%	-7%	·
CCc1ccc(NC(=O)Cn2cnc3sc(C)c(S(=O)(=O)N4CCOCC4)c3c2=O)cc1	0	0%	-2%	1%	-15%	-13%
O=C(NC(=S)Nc1ccccc1N1CCOCC1)c1ccc([N+](=O)[O-])cc1	-1	?	0%	?	-14%	3%
CC(C)(C)c1cc(C(=S)N2CCCC2)cc(C(C)(C)C)c1O	2	?	-5%	-22%	?	30µM*
COc1ccc(S(=O)(=O)Nc2ccccc2C(=O)Nc2nc(-c3ccc(F)cc3)cs2)cc1OC	-9	?	-29%	-21%	?	24µM*
O=C(CSc1ccccn1)Nc1ccc(F)c([N+](=O)[O-])c1	3	-20%	3%	11%	-3%	-4%
CN(C)c1ncc2nc(-c3ccccc3)c(=O)n(C3CC3)c2n1	·	·	22µM*	·	·	·
CCn1c(-c2cccn(Cc3ccc(Cl)cc3Cl)c2=O)n[nH]c1=S	8	5%	-19%	-9%	-32%[11.4 µM]	-19%
Cc1ccc(S(=O)(=O)n2nccc2-c2c(-c3ccc(Cl)cc3)noc2C)cc1	26	4%	-3%	66%	40%	4%
C/C(=N\NC(=O)c1ccc(CN2CCc3ccccc3C2)cc1)c1ccccc1O	-87*	2.8µM*	-12%	25%	?	-2%
CCOc1ccc(CCNC(c2nnc(-c3ccccc3)o2)c2ccccc2Cl)cc1OCC (centres undefined)	·	2%	-21%	74%	-21%	·
COc1ccc(OC)c(CNC(=O)c2ccc3c(c2)c(C)c(C)n3C)c1	·	35µM*	-10%	-3%	?	·
CN1C(=O)c2ccc(NC(=O)c3ccc(N4CCCCC4)c([N+](=O)[O-])c3)cc2C1=O	8	-7%	-9%	24%	-10%	-1%
CCSc1nnc(-c2cnn(-c3ccccc3)c2-n2cccc2)n1C	2	15%	2%	15%	12%	1%
CSc1ccc(CCNC(=O)CCc2c(C)nc3ncnn3c2C)cc1	·	-15%	3%	33%	-7%	·
COc1ccccc1OCCn1ccnc1	-5	?	-2%	?	3.5µM*	-2%
COc1cccc(/C=N/n2c(-c3cc(C)[nH]n3)n[nH]c2=S)c1OC	-12	-36%	-3%	4%	1.8µM*	-10%
Cc1noc2nc(C(=O)O)nc(N3CCCCC3)c12	·	?	-3%	7%	40µM*	·
COCOCCn1cc(CN2CCS(=O)(=O)N(Cc3ccc(-c4ccc(OC)cc4)cc3)C(C)C2=O)nn1 (centres undefined)	-17	·	·	·	·	-13%
COc1ccc2c(C#CCCO)c(-c3ccc(S(C)(=O)=O)cc3)sc2c1	-1	·	-10%	36%	?	27µM*
CCC[n+]1c(C)sc2c3c(ccc21)CCCC3	-55*	-23%	-7%	40µM*	45µM*	?
COc1cc(-c2cc(C(=O)Nc3cc(S(=O)(=O)N4CCOCC4)ccc3C)c3ccccc3n2)cc(OC)c1OC	-4	9%	?	16%	-10%	-5%
C/C(=N\NC(=O)CCC(=O)Nc1ccc(C)c(C)c1)C1CC1	4	5%	-2%	51%	-12%	-8%
O=C(NCCc1ccccc1F)C1CCC(=O)N(Cc2ccccc2F)C1 (centres undefined)	-14	-18%	-2%	-1%	?	27µM*
Oc1[nH]c2ccc(Br)cc2c1N=NC(=S)Nc1ccc(F)cc1	-22	?	-16%	?	-31%	1%
SMILES	PI5P4K alpha inh	BAZ2B inh	GCN5L2 inh	HP1b binding inh	JMJD2A Tudor	PLK1 PBD block
Cc1ccc(NC(=O)c2nc[nH]c2C(=O)N(C)Cc2ccccc2)cc1	21	4%	-12%	42%	-23%	3%
Cc1nc2ncnn2c(C)c1CCC(=O)NCCc1ccccc1	-2	1%	0%	-10%	-13%[57.1 µM]	24µM*
CSc1ccccc1NC(=O)CN1CCCCC1C (centres undefined)	12	-1%	3%	18%	-15%[11.4 µM]	21µM*
CC1(C)O[C@@H]2[C@H](O1)[C@@H](COS(=O)(=O)O)O[C@H]2n1c(=S)[nH]c2c(=O)[nH]c(N)nc21	-1	-6%	-8%	-24%	20µM*	-19%
COc1cccc(/C=N/Nc2cc(N3CCOCC3)ncn2)c1O	-98*	2.8µM*	-1%	37%	45µM*	1%
O=C(Cn1cnc2c(NCc3ccccc3)ncnc21)NCCc1cc2ccccc2[nH]1	0	·	-2%	22%	-20%	-7%
O=S(=O)(c1ccc(Br)cc1)c1nc(-c2ccco2)oc1NCCCn1ccnc1	-4	50µM*	-3%	-1%	?	-14%
Cc1ccsc1CN(C(=O)c1ccc(OCC(C)C)cc1)C1CCS(=O)(=O)C1 (centres undefined)	·	-15%	-2%	16%	-19%	·
CC(C)OCCCNC(=O)CN1CCN(Cc2ccccc2Cl)C1=O	?	8%	-2%[0.501 µM]	-7%	-32%[11.4 µM]	3.4µM*
Cc1oc(-c2cccc(Cl)c2)nc1CN1CCC(C(=O)N2CCN(c3ccccc3F)CC2)CC1	0	-37%	-9%	11%	?	-10%
O=C(O)CC(C(=O)OCC1CCCO1)N1CCOCC1 (centres undefined)	1	-21%	-7%	0%	-15%	-5%
COC(=O)c1ccc(NC(=O)CSc2nc(=O)cc(N)n2-c2ccccc2)cc1	-1	-12%	0%	7%	-26%	27µM*
Cc1ccc(NC(=O)CCCN2C(=O)c3cccc4cccc(c34)C2=O)cc1	-2	0%	14%	0%	79µM*	27µM*
CCc1ccc(OCCn2ccnc2)cc1	-1	?	?	?	28µM*	6%
CC(C)(C)c1cc(/C=N/NC(=O)C[n+]2ccccc2)cc(C(C)(C)C)c1O	3	50µM*	13%	48%	56µM*	3%
CC1CCc2c(sc(NC(=O)c3cc4nc(-c5ccc(Cl)cc5)cc(C(F)(F)F)n4n3)c2C#N)C1 (centres undefined)	·	-15%	-10%	37%	-4%	·
C=CCc1ccccc1OCC(O)CN1CCOCC1 (centres undefined)	-3	·	·	45%	-15%	-6%
